# In paper PMC7862700, “An all-to-all approach to the identification of sequence-specific readers for epigenetic DNA modifications on cytosine”:
# Legend:
# Assay in all cases: DAPPL (digital affinity profiling via proximity ligation, sequencing); 10 mM Tris-HCl pH 7.5, 50 mM NaCl, 1 mM DTT, 4% glycerol, room temperature, 30 min; GST-TFs on glutathione beads, 16-mer random dsDNA library, 0.1% formaldehyde crosslink after washing; high values mean tight binding
# FLI1 = biological target: T1, FLI1 (Homo sapiens, UniProt Q01543 1-452); details: protein: recombinant; tags: N-terminal GST; dsDNA, one strand shown
# T1 sequence: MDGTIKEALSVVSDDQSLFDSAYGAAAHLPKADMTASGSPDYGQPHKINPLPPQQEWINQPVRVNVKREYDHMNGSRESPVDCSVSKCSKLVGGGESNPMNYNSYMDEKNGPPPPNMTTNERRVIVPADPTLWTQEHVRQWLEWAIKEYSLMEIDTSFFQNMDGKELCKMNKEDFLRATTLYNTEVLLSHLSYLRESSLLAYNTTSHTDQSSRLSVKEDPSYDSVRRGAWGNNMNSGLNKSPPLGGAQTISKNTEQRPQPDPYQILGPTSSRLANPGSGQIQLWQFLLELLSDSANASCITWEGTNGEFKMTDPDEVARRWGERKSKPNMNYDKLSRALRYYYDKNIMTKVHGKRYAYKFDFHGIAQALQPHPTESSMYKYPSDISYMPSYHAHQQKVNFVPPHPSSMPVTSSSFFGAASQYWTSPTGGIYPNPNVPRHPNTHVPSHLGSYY
# Summary of the method: (§1)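 Human transcription factors fused to GST were expressed in yeast, captured on glutathione beads, given DNA barcodes and pooled with a GST-only negative control. Pools were incubated with 200 nmole of a 16-mer random double-stranded DNA library in Tris/NaCl/DTT/glycerol buffer at room temperature for 30 min. They were then washed, crosslinked with 0.1% formaldehyde, proximity-ligated (BsaI/T4 ligase, 1 h, 37 °C), PCR-amplified and sequenced on an Illumina NextSeq500. Binding signal is each 6-mer's read frequency for a factor divided by its frequency for the GST control.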
# ELK1 = biological target: T2, ELK1 (Homo sapiens, UniProt P19419 1-428); details: protein: recombinant; tags: N-terminal GST; dsDNA, one strand shown
# T2 sequence: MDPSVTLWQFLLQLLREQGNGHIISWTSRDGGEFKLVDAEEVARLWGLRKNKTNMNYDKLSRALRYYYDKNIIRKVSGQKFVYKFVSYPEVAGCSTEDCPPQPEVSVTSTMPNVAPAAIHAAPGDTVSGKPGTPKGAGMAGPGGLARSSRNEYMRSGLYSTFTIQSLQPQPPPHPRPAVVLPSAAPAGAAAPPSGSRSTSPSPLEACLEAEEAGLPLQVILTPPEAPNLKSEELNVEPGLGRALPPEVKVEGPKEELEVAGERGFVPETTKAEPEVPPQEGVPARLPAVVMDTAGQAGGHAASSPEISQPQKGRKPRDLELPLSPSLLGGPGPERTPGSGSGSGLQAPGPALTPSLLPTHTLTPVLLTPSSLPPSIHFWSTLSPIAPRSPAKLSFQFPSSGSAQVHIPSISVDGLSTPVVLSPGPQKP
# Summary of the method: as §1
# GABPA = biological target: T3, GABPA (Homo sapiens, UniProt Q06546 1-454); details: protein: recombinant; tags: N-terminal GST; dsDNA, one strand shown
# T3 sequence: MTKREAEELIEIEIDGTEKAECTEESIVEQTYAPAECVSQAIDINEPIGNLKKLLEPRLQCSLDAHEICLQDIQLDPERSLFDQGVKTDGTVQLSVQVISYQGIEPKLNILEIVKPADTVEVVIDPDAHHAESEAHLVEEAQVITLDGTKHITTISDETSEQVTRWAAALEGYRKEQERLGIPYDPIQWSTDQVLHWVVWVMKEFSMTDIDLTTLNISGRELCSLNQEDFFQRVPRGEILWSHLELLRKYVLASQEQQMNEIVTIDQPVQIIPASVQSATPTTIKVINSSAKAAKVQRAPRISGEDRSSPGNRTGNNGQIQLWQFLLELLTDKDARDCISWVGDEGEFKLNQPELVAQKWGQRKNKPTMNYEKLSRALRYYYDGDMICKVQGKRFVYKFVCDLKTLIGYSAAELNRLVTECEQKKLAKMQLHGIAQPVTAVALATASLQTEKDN
# Summary of the method: as §1
# ERG = biological target: T4, ERG (Homo sapiens, UniProt P11308 1-479); details: protein: recombinant; tags: N-terminal GST; dsDNA, one strand shown
# T4 sequence: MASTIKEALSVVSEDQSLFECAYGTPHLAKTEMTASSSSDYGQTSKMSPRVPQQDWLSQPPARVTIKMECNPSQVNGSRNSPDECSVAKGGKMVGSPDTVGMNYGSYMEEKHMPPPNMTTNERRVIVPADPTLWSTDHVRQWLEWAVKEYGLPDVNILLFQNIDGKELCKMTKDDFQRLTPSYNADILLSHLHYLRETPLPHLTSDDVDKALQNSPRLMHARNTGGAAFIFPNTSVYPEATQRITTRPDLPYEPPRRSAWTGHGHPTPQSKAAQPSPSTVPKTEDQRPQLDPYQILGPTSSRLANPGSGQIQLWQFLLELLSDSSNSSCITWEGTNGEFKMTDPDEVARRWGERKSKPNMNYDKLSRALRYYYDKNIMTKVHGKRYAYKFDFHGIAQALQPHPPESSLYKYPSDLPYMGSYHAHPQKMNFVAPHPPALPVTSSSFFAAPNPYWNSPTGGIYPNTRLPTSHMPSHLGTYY
# Summary of the method: as §1
# ELF1 = ELF1 (Homo sapiens, UniProt P32519 1-619); details: protein: recombinant; tags: N-terminal GST; dsDNA, one strand shown
# Chain of ELF1 (P32519 whole entry): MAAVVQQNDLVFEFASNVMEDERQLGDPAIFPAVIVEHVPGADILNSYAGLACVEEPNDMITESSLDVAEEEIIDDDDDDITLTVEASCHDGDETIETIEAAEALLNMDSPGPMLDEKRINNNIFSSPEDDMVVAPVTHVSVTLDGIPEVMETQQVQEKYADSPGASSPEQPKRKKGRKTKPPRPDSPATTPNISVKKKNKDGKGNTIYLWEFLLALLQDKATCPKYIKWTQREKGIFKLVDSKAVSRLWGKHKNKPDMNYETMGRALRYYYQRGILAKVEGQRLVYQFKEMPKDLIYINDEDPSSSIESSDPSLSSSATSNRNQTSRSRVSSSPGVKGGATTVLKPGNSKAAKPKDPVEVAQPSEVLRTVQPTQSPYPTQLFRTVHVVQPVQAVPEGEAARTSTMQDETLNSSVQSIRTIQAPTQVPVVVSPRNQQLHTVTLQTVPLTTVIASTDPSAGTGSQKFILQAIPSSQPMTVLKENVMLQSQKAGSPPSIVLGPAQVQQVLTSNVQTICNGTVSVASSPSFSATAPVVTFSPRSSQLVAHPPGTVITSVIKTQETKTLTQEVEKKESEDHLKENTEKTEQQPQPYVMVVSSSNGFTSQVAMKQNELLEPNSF
# Summary of the method: as §1
# EHF = biological target: T5, EHF (Homo sapiens, UniProt Q9NZC4 1-300); details: protein: recombinant; tags: N-terminal GST; dsDNA, one strand shown
# T5 sequence: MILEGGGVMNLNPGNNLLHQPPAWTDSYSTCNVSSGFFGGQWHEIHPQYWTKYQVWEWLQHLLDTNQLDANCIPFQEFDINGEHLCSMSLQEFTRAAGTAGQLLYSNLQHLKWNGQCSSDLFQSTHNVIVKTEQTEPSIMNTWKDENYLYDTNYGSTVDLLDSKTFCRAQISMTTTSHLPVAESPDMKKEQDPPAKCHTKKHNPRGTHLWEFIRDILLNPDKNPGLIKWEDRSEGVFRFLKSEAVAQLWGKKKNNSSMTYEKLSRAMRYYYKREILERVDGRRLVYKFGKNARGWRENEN
# Summary of the method: as §1
# SPI1 = SPI1 (Homo sapiens, UniProt P17947 1-270); details: protein: recombinant; tags: N-terminal GST; dsDNA, one strand shown
# Summary of the method: as §1
# SPIB = SPIB (Homo sapiens, UniProt Q01892 1-262); details: protein: recombinant; tags: N-terminal GST; dsDNA, one strand shown
# Chain of SPIB (Q01892 whole entry): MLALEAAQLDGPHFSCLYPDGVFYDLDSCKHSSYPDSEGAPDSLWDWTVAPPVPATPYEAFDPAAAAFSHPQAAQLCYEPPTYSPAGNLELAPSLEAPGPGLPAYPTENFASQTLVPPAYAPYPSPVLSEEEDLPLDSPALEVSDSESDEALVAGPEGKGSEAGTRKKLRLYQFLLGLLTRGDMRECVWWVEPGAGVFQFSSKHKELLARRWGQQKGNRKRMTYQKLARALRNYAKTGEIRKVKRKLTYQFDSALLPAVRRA
# Summary of the method: as §1
# ELK3 = biological target: T6, ELK3 (Homo sapiens, UniProt P41970 1-407); details: protein: recombinant; tags: N-terminal GST; dsDNA, one strand shown
# T6 sequence: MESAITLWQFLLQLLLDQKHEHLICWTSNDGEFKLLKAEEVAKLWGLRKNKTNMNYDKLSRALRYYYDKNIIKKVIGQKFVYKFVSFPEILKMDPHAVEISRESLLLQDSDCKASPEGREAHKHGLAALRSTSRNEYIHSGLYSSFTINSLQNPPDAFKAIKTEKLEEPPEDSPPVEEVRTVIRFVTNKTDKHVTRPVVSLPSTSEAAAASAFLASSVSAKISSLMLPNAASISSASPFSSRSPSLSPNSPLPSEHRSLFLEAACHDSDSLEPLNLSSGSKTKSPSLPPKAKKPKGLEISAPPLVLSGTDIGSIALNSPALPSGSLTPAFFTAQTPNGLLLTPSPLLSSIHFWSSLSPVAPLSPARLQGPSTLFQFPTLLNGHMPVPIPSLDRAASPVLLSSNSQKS
# Summary of the method: as §1
# FEV = biological target: T7, FEV (Homo sapiens, UniProt Q99581 1-238); details: protein: recombinant; tags: N-terminal GST; dsDNA, one strand shown
# T7 sequence: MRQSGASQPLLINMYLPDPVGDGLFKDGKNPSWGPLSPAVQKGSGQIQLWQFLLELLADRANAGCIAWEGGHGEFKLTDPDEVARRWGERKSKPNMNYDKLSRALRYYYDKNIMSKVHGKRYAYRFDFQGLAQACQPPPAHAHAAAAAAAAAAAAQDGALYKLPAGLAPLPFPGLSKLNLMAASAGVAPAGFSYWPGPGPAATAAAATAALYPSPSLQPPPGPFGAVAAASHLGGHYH
# Summary of the method: as §1
# ETV5 = ETV5 (Homo sapiens, UniProt P41161 1-510); details: protein: recombinant; tags: N-terminal GST; dsDNA, one strand shown
# Chain of ETV5 (P41161 whole entry): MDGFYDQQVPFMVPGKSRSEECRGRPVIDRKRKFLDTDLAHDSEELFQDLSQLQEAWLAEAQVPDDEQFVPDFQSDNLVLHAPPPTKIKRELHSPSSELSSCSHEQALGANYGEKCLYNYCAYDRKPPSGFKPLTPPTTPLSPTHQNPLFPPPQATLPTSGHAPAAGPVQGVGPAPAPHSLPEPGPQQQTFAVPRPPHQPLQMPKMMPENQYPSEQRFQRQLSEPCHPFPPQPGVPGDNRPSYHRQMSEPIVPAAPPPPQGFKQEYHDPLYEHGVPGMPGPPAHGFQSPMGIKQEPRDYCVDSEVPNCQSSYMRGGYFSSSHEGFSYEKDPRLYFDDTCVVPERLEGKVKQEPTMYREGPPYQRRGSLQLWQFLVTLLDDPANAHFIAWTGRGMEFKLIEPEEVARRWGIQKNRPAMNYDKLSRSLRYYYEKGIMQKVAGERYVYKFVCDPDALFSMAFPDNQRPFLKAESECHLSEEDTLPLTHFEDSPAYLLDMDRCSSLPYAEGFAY
# Summary of the method: as §1
# HSF1 = HSF1 (Homo sapiens, UniProt Q00613 1-529); details: protein: recombinant; tags: N-terminal GST; chain copies: 3; dsDNA, one strand shown
# Chain of HSF1 (Q00613 whole entry): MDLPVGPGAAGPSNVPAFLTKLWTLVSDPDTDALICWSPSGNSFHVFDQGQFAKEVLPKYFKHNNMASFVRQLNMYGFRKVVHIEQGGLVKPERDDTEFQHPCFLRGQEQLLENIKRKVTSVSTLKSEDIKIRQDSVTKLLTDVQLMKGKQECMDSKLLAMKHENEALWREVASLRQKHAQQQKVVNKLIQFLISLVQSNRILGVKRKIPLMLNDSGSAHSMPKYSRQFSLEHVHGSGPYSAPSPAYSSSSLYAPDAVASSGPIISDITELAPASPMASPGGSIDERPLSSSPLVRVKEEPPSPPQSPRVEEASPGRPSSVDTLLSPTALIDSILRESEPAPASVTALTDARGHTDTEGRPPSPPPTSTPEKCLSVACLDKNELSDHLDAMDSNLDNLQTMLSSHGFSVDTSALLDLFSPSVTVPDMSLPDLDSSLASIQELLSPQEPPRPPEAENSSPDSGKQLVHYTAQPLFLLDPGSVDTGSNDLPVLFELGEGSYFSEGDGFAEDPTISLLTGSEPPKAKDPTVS
# Summary of the method: as §1
# SPIC = biological target: T8, SPIC (Homo sapiens, UniProt Q8N5J4 1-248); details: protein: recombinant; tags: N-terminal GST; dsDNA, one strand shown
# T8 sequence: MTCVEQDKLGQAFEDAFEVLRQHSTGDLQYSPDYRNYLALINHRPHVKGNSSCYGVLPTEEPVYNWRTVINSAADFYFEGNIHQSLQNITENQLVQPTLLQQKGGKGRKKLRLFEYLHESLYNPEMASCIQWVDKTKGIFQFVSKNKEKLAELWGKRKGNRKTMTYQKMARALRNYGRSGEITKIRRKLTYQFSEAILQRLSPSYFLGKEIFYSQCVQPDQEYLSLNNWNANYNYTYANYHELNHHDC
# Summary of the method: as §1
# ELF4 = ELF4 (Homo sapiens, UniProt Q99607 1-663); details: protein: recombinant; tags: N-terminal GST; dsDNA, one strand shown
# Chain of ELF4 (Q99607 whole entry): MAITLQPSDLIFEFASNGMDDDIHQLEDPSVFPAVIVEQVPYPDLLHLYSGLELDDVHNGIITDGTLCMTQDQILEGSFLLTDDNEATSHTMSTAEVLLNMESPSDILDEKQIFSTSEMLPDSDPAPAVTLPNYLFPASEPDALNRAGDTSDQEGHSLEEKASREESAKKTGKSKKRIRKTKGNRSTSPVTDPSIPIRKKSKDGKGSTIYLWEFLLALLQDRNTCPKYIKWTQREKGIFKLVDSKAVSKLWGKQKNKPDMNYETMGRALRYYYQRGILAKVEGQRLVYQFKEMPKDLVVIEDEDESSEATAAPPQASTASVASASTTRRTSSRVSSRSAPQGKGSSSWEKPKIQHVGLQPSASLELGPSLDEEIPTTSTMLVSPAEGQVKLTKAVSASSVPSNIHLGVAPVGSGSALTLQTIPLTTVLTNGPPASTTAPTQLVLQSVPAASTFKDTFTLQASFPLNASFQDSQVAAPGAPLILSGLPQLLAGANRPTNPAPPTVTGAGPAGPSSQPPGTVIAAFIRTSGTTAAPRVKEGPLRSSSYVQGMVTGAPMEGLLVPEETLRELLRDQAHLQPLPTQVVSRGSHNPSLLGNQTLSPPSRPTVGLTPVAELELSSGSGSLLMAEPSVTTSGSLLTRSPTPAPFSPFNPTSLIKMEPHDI
# Summary of the method: as §1
# ELK4 = biological target: T9, ELK4 (Homo sapiens, UniProt P28324-2 1-405); details: protein: recombinant; tags: N-terminal GST; dsDNA, one strand shown
# T9 sequence: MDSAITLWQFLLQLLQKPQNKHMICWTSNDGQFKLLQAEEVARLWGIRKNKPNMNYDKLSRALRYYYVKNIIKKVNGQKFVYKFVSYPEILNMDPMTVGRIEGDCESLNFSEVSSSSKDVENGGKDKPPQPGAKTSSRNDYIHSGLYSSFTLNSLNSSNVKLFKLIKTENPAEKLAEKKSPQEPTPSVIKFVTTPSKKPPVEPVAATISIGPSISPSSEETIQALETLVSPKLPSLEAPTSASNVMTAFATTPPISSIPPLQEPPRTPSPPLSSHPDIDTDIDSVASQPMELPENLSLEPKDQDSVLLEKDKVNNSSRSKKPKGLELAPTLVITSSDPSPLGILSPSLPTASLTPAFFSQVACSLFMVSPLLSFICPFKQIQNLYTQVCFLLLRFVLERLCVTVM
# Summary of the method: as §1
# ETV2 = biological target: T10, ETV2 (Homo sapiens, UniProt O00321 1-342); details: protein: recombinant; tags: N-terminal GST; dsDNA, one strand shown
# T10 sequence: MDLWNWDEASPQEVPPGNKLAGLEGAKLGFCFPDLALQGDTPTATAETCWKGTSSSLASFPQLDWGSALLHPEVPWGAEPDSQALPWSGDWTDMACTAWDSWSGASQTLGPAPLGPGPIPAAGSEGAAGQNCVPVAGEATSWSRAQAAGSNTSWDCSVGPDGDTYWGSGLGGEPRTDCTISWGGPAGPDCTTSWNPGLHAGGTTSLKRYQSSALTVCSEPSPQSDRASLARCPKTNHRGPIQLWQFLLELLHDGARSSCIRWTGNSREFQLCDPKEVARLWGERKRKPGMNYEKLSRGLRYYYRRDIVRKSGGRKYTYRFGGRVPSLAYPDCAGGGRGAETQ
# Summary of the method: as §1
# ELF3 = biological target: T11, ELF3 (Homo sapiens, UniProt P78545 1-371); details: protein: recombinant; tags: N-terminal GST; dsDNA, one strand shown
# T11 sequence: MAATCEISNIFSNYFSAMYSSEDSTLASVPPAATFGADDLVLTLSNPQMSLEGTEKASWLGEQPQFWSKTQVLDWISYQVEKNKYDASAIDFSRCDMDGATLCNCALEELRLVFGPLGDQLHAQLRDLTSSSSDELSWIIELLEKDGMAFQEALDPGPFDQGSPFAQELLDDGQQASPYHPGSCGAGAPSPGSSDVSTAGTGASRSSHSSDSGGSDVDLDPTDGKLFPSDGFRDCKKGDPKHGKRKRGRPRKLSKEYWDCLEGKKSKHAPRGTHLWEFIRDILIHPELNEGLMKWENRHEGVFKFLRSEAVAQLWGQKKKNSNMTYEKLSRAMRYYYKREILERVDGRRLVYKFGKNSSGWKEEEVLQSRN
# Summary of the method: as §1
# CRX = CRX (Homo sapiens, UniProt O43186 1-299); details: protein: recombinant; tags: N-terminal GST; dsDNA, one strand shown
# Chain of CRX (O43186 whole entry): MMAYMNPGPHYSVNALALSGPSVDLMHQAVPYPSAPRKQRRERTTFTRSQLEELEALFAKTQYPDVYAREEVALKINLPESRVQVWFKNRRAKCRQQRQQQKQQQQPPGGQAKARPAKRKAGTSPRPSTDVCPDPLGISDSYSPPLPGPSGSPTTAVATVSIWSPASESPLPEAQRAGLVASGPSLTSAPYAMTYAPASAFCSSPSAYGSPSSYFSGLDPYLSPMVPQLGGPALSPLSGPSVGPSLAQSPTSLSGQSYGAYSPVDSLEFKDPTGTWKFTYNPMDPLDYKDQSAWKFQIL
# Summary of the method: as §1
# ETV1 = ETV1 (Homo sapiens, UniProt P50549 1-477); details: protein: recombinant; tags: N-terminal GST; dsDNA, one strand shown
# Chain of ETV1 (P50549 whole entry): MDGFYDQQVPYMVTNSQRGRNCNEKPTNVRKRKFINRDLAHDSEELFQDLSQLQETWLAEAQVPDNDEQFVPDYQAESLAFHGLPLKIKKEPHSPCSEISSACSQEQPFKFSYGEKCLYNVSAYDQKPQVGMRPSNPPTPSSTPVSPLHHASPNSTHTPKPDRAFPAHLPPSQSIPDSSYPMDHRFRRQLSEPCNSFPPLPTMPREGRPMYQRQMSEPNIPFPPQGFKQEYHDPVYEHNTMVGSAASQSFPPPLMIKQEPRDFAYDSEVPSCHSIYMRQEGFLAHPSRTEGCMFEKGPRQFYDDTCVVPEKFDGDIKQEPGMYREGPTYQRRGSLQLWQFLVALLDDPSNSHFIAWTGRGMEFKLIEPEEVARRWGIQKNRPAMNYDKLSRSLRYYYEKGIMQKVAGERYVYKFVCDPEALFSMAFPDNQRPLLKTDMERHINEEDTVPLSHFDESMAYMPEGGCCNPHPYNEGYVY
# Summary of the method: as §1
sequence,measurement,setting,value
TCTCGG,binding signal,FLI1,"1.69 fold enrichment (6-mer frequency, TF over GST control)"
same,binding signal,ELK1,"1.41 fold enrichment (6-mer frequency, TF over GST control)"
same,binding signal,GABPA,"1.5 fold enrichment (6-mer frequency, TF over GST control)"
same,binding signal,ERG,"1.38 fold enrichment (6-mer frequency, TF over GST control)"
same,binding signal,ELF1,"1.46 fold enrichment (6-mer frequency, TF over GST control)"
same,binding signal,EHF,"1.29 fold enrichment (6-mer frequency, TF over GST control)"
same,binding signal,SPI1,"1.52 fold enrichment (6-mer frequency, TF over GST control)"
same,binding signal,SPIB,"1.44 fold enrichment (6-mer frequency, TF over GST control)"
same,binding signal,ELK3,"1.42 fold enrichment (6-mer frequency, TF over GST control)"
same,binding signal,FEV,"1.31 fold enrichment (6-mer frequency, TF over GST control)"
same,binding signal,ETV5,"1.41 fold enrichment (6-mer frequency, TF over GST control)"
same,binding signal,HSF1,"1.89 fold enrichment (6-mer frequency, TF over GST control)"
same,binding signal,SPIC,"1.1 fold enrichment (6-mer frequency, TF over GST control)"
same,binding signal,ELF4,"1.4 fold enrichment (6-mer frequency, TF over GST control)"
same,binding signal,ELK4,"1.38 fold enrichment (6-mer frequency, TF over GST control)"
same,binding signal,ETV2,"1.48 fold enrichment (6-mer frequency, TF over GST control)"
same,binding signal,ELF3,"1.33 fold enrichment (6-mer frequency, TF over GST control)"
same,binding signal,CRX,"1.44 fold enrichment (6-mer frequency, TF over GST control)"
same,binding signal,ETV1,"1.38 fold enrichment (6-mer frequency, TF over GST control)"
